The results in this text go back to PubChem BioAssay (Tox21).

Structures are written as SMILES. Records with an inconclusive call do not appear. Calls of active or inactive are those of the source. Calls follow the shape of the dose curve; as a rule, active = well fitted inhibition curve with a large enough effect in the repeat runs; inconclusive = weak or mixed curves; inactive = no such curve, though single readings can be large or run the other way.
% is scaled to controls: 0 for no effect and ±100 for the full control effect; potency is read from the fitted curve at half-maximal effect.

Cytochrome P450 2C19 (Homo sapiens), sequence (P33261 whole entry, looked up): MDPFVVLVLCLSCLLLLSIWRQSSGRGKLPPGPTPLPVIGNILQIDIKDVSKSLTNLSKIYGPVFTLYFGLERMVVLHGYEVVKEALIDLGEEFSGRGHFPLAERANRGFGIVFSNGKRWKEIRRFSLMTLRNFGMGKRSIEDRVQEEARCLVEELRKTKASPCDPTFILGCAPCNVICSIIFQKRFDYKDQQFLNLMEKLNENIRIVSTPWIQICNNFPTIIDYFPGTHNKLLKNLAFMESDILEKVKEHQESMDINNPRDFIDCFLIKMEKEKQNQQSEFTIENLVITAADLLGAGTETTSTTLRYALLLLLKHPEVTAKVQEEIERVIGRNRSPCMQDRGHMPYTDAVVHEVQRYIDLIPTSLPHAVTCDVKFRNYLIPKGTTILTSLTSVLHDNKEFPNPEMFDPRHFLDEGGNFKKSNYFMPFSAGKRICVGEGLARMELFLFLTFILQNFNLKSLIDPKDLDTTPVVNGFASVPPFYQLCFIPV

The test deals with Cytochrome P450 2C19 (Homo sapiens) (UniProt P33261). Description: Cytochrome P450 Family 2 Subfamily C Member 19 (CYP2C19) small molecule antagonists: luciferase reporter qHTS assay (AID 1671197). Also: nearly all actives have a fitted effect of over 65% in size. Conditions: P450-Glo CYP2C19 enzyme, luciferin luminescence, 1 h; series mostly up to 115 µM; activity change, negative = inhibition: at the top concentration. The source says:
National Center for Advancing Translational Sciences [NCATS]
U.S. Environmental Protection Agency [EPA]
National Institutes of Environmental Health Sciences [NIEHS]
National Toxicology Program [NTP]
U.S. Food and Drug Administration [FDA]
Cytochrome P450 (CYP) enzymes are membrane-bound hemeproteins that play a key role in metabolism of drugs and xenobiotics. Evaluation of the effect of chemicals on CYP isozymes is useful to minimize the adverse drug reactions and toxicities in drug development process. Tox21 chemicals were tested for their effect on CYP enzyme activities by using P450-Glo (TM) screening systems (Promega Corporation, Madison, WI). These systems provide a luminescent method containing proluciferin substrates and are converted to luciferin products by CYP isozymes. The luciferin products formed are detected with a luciferin detection reagent, and the amount of light produced is proportional to CYP activity. P450-Glo (TM) CYP2C19 screening system (Catalog. No. V9880) was used to detect the compounds that interfere in CYP2C19 activity. The positive control compound used for CYP2C19 assay is ketoconazole (Sigma-Aldrich, St. Louis, MO).
Tox21 Assay Protocol Summary:
Two ul of enzyme-substrate mix was dispensed into medium binding white/solid 1536-well plates (Greiner Bio-One North America Inc., Monroe, NC) using a BioRaptr Flying Reagent Dispenser (FRD, Beckman Coulter, Brea, CA). Compounds dissolved in DMSO and positive control (ketoconazole) were transferred to the assay plates at 23 nl using a Pintool station (Wako, San Diego, CA). The assay plates were incubated at room temperature for 10 min. Then 2 ul of NADPH regeneration solution was added to each well of the assay plates using an FRD and incubated at 37C for 1 h. The reaction was stopped by adding 4 ul of detection reagent using an FRD and after 20 min incubation at room temperature the luminescence signal was measured using a ViewLux plate reader (Perkin Elmer, Shelton, CT). Data were expressed as relative luminescence units.
(In general: Reporter assays use an easily measured gene product as a stand-in for the process of interest.)
For `CC1(CO)CN(c2ccccc2)NC1=O` (stereo not given), the Potency was 20 µM (active). For `COP(=O)(OC)OC(c1ccc(Cl)cc1)P(=O)(OC)OC` (stereo not given), the “activity change, negative = inhibition” value is 8.81% [at 52.9 µM] (inactive). For the molecule `O=S(O)(O)=S`, the activity change, negative = inhibition was -17.3% [at 10.5 µM] (inactive). For the molecule `Nc1ccc2cc(S(=O)(=O)O)cc(O)c2c1`, the Potency is 22.3 µM (active).

Take `COCCOCCOCCOCCOCCO`: the “activity change, negative = inhibition” value is -17.8% (inactive). `N[C@@H](COP(=O)(O)O)C(=O)O`: the activity change, negative = inhibition is 14.8% [at 23.6 µM] (inactive). In the case of `CN(C)C(=O)CNC(=O)Cc1ccccc1`, the “activity change, negative = inhibition” value is 12.8% [at 52.9 µM] (inactive). In the case of `CC(C)(C)c1cc(CCC(=O)NN)cc(C(C)(C)C)c1O`, the Potency is 6.33 µM (active). For the molecule `COc1ccc(OC)c(Cl)c1`, the “activity change, negative = inhibition” value was -17% (inactive). The same measure, in the same setting: under `CC1=CCC(C(C)C)=CC1` stands 10.2% (inactive).

As for `O=C(O)c1cc(Cl)cc([N+](=O)[O-])c1Cl`, the “activity change, negative = inhibition” value is -11.8% (inactive). For `O=C(NCCN1CCOCC1)c1ccc(Cl)cc1`, the Potency is 34.7 µM (active).

Turning to `CC(C)CC(C)CC(C)CC(C)COC(=O)c1ccccc1C(=O)OCC(C)CC(C)CC(C)CC(C)C` (stereo not given), the Potency is 65.9 µM (active). For the molecule `O=C(O)Cc1ccc(Cl)cc1Cl`, the “activity change, negative = inhibition” value was 5.63% (inactive). Regarding `CCCCNC1CC(C)(C)NC(C)(C)C1`, the “activity change, negative = inhibition” value was -15% (inactive). Take `COCCOCCOCCOCCO`: the “activity change, negative = inhibition” value was -10.5% (inactive). With `COc1ccc(C2CNC(=O)C2)cc1OC1CCCC1` (stereo not given), the “activity change, negative = inhibition” value was -10.7% [at 52.9 µM] (inactive). Turning to `C[C@H](CCC(=O)O)[C@H]1CC[C@H]2[C@@H]3C(=O)C[C@@H]4CC(=O)CC[C@]4(C)[C@H]3CC(=O)[C@]12C`, the “activity change, negative = inhibition” value is 20.5% [at 52.9 µM] (inactive). In the case of `C=COCCOCCOCCOC=C`, the Potency was 79.6 µM (active). For `CCC(C=O)CC`, the “activity change, negative = inhibition” value was -19% (inactive). On to `FC(F)(F)c1ccccc1-n1ccnc1`, for which the Potency is 5.49 µM (active). On to `C[C@@H](Oc1ccc(CNC(=O)c2cccnc2Oc2ccc3c(c2)OCO3)c(F)c1)C(=O)O`, for which the “activity change, negative = inhibition” value is -11.4% (inactive). `OCCCCC(O)CO` (stereo not given): the “activity change, negative = inhibition” value is 12.2% (inactive).

With `COCCc1ccc(OCC2CO2)cc1` (stereo not given), the “activity change, negative = inhibition” value is 25.1% [at 52.9 µM] (inactive).

As to `Nc1ccc([N+](=O)[O-])c(N)c1`, the Potency is 30.9 µM (active). In the case of `CCN(C)C(=O)Oc1cccc([C@H](C)N(C)C)c1`, the “activity change, negative = inhibition” value was 14.5% [at 52.9 µM] (inactive). Take `CC(C)(C)c1nnc(NS(=O)(=O)c2ccc(N)cc2)s1`: the “activity change, negative = inhibition” value is 10% [at 52.9 µM] (inactive). For `COc1ccc2c(c1OC)C(=O)O[C@@H]2[C@H]1c2c(cc3c(c2OC)OCO3)CCN1C`, the Potency was 1.38 µM (active).

Take `CCOc1cc([N+](=O)[O-])c(OCC)cc1N1CCOCC1`: the “activity change, negative = inhibition” value is -9.95% (inactive). Turning to `CC(C)=CCOC(=O)c1ccccc1`, the “activity change, negative = inhibition” value is 8.68% (inactive).

Take `CCCCCOC(=O)CCC`: the “activity change, negative = inhibition” value was -3.31% (inactive). `CC(=O)c1sc(C)nc1C`: the “activity change, negative = inhibition” value was 34.8% (inactive). On to `CC(C)C[C@H](NC(=O)CNC(=O)[C@H](Cc1ccc(O)cc1)NC(=O)[C@H](CO)NC(=O)[C@H](Cc1c[nH]c2ccccc12)NC(=O)[C@H](Cc1cnc[nH]1)NC(=O)[C@@H]1CCC(=O)N1)C(=O)N[C@@H](CCCN=C(N)N)C(=O)N1CCC[C@H]1C(=O)NCC(N)=O` (stereo in doubt), for which the “activity change, negative = inhibition” value is 17.7% [at 52.9 µM] (inactive). As for `O=S(=O)(O)c1cc(O)c2ccc(Nc3ccccc3)cc2c1`, the Potency was 71 µM (active). Same read-out and setting: under `OCCN(CCO)c1cccc(Cl)c1` stands 31.7 µM (active); under `CC(C)CCCCOC(=O)c1ccccc1C(=O)OCCCCC(C)C`, 31.8 µM (active). As for `Nc1nnc(-c2cccc(Cl)c2Cl)c(N)n1`, the “activity change, negative = inhibition” value was -12.8% [at 52.9 µM] (inactive).

Regarding `O=C(OCC(O)CO)c1ccccc1Nc1ccnc2c(C(F)(F)F)cccc12` (stereo not given), the Potency is 0.347 µM (active).

Turning to `C[C@H](N)[C@H](O)c1cccc(O)c1`, the “activity change, negative = inhibition” value is 20.7% [at 52.9 µM] (inactive).

`CCOC(=O)/C=C/c1ccccc1`: the Potency was 71 µM (active).
